Source: PubChem BioAssay AID618 (Sanford-Burnham Center for Chemical Genomics, 2007)
Hit rate of the full screen: of about 87,000 compounds, about 540 (0.62%) were called active. This is one part of a sample in which actives are shown more often than they occur. The rule behind the calls is not given here. Results with a measured potency or affinity are listed apart.

Assay: inhibitors of MT1-MMP promoter transcription, cell-based, luciferase reporter, luminescence (AID 618);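 note: actives suppress MT1-MMP promoter-driven transcription so potencies describe inhibitors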
Conditions: MT1-MMP promoter luciferase reporter cells

| Compound | outcome |
| --- | --- |
| COc1cccc(C2NC(=O)NC(C)=C2C(=O)OCCSC)c1OC (centres undefined) | inactive |
| Cc1cc(-c2nn3c(C)nnc3s2)ccc1NC(=O)C(C)(C)C | inactive |
| O=C(c1cccn2c(=O)c3cc(Br)ccc3nc12)N1CCN(c2ccccn2)CC1 | inactive |
| Cc1nc(CSc2nc3[nH]ncc3c(=O)n2-c2ccccc2)cs1 | inactive |
| Cc1nc2ccccc2n1CC(=O)OCC(=O)Nc1ccc2c(c1)OCCO2 | inactive |
| CNC(=O)[C@@]1(C)C=C[C@@H](Cc2ccccc2)N1C(=O)OC | inactive |
| Cc1nn2c(-c3ccc(Cl)cc3)nnc2s1 | inactive |
| CCCc1[nH]n(-c2nc3ccccc3s2)c(=O)c1C=NCC(C)C | inactive |
| Cn1c(=NC(=O)CCl)sc2ccccc21 | active |
| CC(C)(C)S(=O)(=O)c1ccc2nc3c(n2c1)CCCC3 | inactive |
| CCOC(=O)CNC(=O)CSc1ncnc2c1cnn2-c1ccc(Cl)cc1 | inactive |
| COc1ccc(Nc2nc(C)c3ccccc3n2)cc1 | inactive |
| COc1ccc(C(=O)/C=C/Nc2cccc(C)n2)cc1OC | inactive |
| CCOCCn1c(CN2CCN(CC)CC2)nc2c1c(=O)n(C)c(=O)n2C | inactive |
| Cc1cc(C(=O)CN2C(=O)C3CC=CCC3C2=O)c(C)n1-c1ccccc1 (centres undefined) | inactive |
| O=C(NCc1ccco1)C(c1ccccc1)N(C(=O)Cc1cccs1)c1ccccc1 (centres undefined) | inactive |
| COc1ccc(C(=O)N2CCc3cc(OC)c(OC)cc3C2)cc1OC | inactive |

| Compound | outcome |
| --- | --- |
| COC(=O)N1[C@H](C)C=C[C@]1(Cc1ccccc1)C(=O)O | active |
| COc1ccc(-c2nc3c(n2O)CCCC3=O)cc1OC | inactive |
| CSC(=O)CC(=O)NC(=O)c1ccccc1 | inactive |
| CC(=O)NC(C1C(=O)CC(C)(C)CC1=O)(C(F)(F)F)C(F)(F)F | inactive |
| C=CCOC(=O)c1[nH]c2c(c1C)C(=O)CC(c1ccco1)C2 (centres undefined) | active |
| Cn1c(=O)cc(SCC(=O)NCC2CCCO2)c2ccccc21 (centres undefined) | inactive |
| CCCn1c(N)c(C(=O)CSc2nc(C)cs2)c(=O)[nH]c1=O | inactive |
| O=C(O)CSCC(=O)Nc1ccccc1 | inactive |
| COc1ccccc1NC(=O)N1CCN(c2ccc3nncn3n2)CC1 | inactive |
| CCOC(=O)CNC(=O)c1cn(CC(C)C)c(=O)c2cc(OC)c(OC)cc12 | inactive |
| CCCCS(=O)(=O)/C=C/[C@H]1[C@H](S(=O)(=O)CCCC)[C@H]2C=C[C@@H]1C2 | inactive |
| Oc1cccc2ccc(Nc3ccccn3)nc12 | active |
| COc1ccc2c(CSc3nc4nc(C)cc(C)n4n3)cc(=O)oc2c1 | inactive |
| CCOC(=O)CS(=O)(=O)c1nc(-c2ccc(F)cc2)cc(C(F)(F)F)n1 | active |
| CCOc1cccc(NC(=O)C2CC(=O)N(C)C2)c1 (centres undefined) | inactive |
| COCCn1c(=O)c2c3c(sc2n(CC(N)=O)c1=O)CCCC3 | inactive |
| CCCC(C)NC(=O)C1CCN(S(=O)(=O)c2ccccc2)CC1 (centres undefined) | inactive |
